The supplement of paper PMC13380429

Tested on: Vero E6 infected with SARS-CoV-2
Assay: inhibition of SARS-CoV-2 cytopathic effect; higher = more antiviral protection, active = above 15
Conditions: 48 h

Measured: inhibition of SARS-CoV-2 cytopathic effect

COc1ccccc1CN[C@H]1CCCN[C@H]1c1ccccc1
inactive: 1 nM -0.59% | 8.33 nM -1.96% | 100 nM 2.38% | 833.33 nM -1.82% | 10000 nM -3.19%

N=C(Nc1ccccc1)Nc1ccccc1 [diphenylguanidine]
inactive: 1 nM -3.55% | 8.33 nM -2.37% | 100 nM -2.77% | 833.33 nM -0.58% | 10000 nM 2.16%

CC1(C)[C@H](C(=O)O)N2C(=O)C[C@H]2S1(=O)=O [sulbactam]
inactive: 1 nM 2.32% | 8.33 nM 2.68% | 100 nM -2.37% | 833.33 nM -0.56% | 10000 nM -3.63%

COc1ccc(-c2ccc3c(N4CCOC[C@@H]4C)nc(N4CCOC[C@@H]4C)nc3n2)cc1CO
inactive: 1 nM -1.08% | 8.33 nM -2.46% | 100 nM -3.62% | 833.33 nM -4.35% | 10000 nM -6.56%

CC(C)(C)NCC(O)COc1cccc2c1CCC(=O)N2 (stereo not given) [carteolol]
inactive: 1 nM 2.16% | 8.33 nM 1.11% | 100 nM 0.54% | 833.33 nM 2.62% | 10000 nM -0.66%

CCCCCCCCCCCCCCCC(=O)OC[C@@H](NC(=O)C(Cl)Cl)[C@H](O)c1ccc([N+](=O)[O-])cc1 [chloramphenicol-palmitate]
inactive: 1 nM 0.12% | 8.33 nM 0.68% | 100 nM -1.3% | 833.33 nM -1.25% | 10000 nM 0.57%

O=C(N[C@@H](Cc1c[nH]c2ccccc12)C(=O)O)c1ccc(Cl)cc1 [benzotript]
inactive: 1 nM 1.07% | 8.33 nM 1.9% | 100 nM 2.83% | 833.33 nM 2.01% | 10000 nM 3.35%
